Values joined by “and” are separate entries in the source; they are usually repeats but may differ in a detail not shown here. Equal values may be shown once. Compounds without any hit were thinned out: in the full panel of roughly 83,000, 20% have a hit.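 Interpretation: 100, growth as untreated; towards 0, rising growth inhibition; 0, no net growth; 0 to -100, cell death. Compounds scoring below 10 were considered active.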 Active and inactive are the calls of the source.
Key:
Assay in all cases: NCI-60 one-dose screen, 48 h (100 = growth as untreated, 0 = no growth, -100 = all killed)
Conditions in all cases: 10 µM unless noted
[1] = test system: SK-MEL-2 melanoma
[2] = test system: EKVX NSCLC
[3] = test system: SN12C renal
[4] = test system: UO-31 renal
[5] = test system: TK-10 renal
[6] = test system: ACHN renal
[7] = test system: CAKI-1 renal
[8] = test system: A498 renal
[9] = test system: HL-60(TB) leukemia
[10] = test system: MOLT-4 leukemia
[11] = test system: SR leukemia
[12] = test system: OVCAR-8 ovarian
[13] = test system: OVCAR-4 ovarian
[14] = test system: SK-OV-3 ovarian
[15] = test system: IGROV1 ovarian
[16] = test system: OVCAR-3 ovarian
[17] = test system: HS 578T breast
[18] = test system: CCRF-CEM leukemia
[19] = test system: RPMI-8226 leukemia
[20] = test system: OVCAR-5 ovarian

Measured: growth

Cc1nnc([S-])o1.[Au+].c1ccc([PH+](c2ccccc2)c2ccccc2)cc1
inactive: [1] 47.9% | [2] 87.3% | [3] 40.8% | [4] 55.1% | [5] 102% | [7] 41.6% | [8] 90.5% | [10] 38.6% | [11] 20.8% | [12] 44.8% | [13] 60.4% | [14] 111% | [15] 20.9% | [17] 30.4%
active: [6] 0.817% | [9] 6.51% | [16] -61.4%

C[C@]12CCc3sc(Nc4ccc(O)cc4)nc3C1=CC[C@@H]1[C@@H]2CC[C@]2(C)C(=O)CC[C@@H]12
inactive: [1] 72.5% | [2] 98% | [3] 30.4% | [5] 22.8% | [7] 47.1% | [8] 101% | [10] 11% | [12] 35.9% | [20] 117% | [13] 57.1% | [14] 108%
active: [4] -48.8% | [18] 8.33% | [11] 9.6% | [19] -24.5% | [16] -31.7%

C=C1C(=O)OC2CC3(C)OC3C3OC3C3=CC(OC3=O)C12 (stereo not drawn)
inactive: [1] 100% | [2] 111% | [3] 100% and 97.4% | [4] 44.3% and 44.2% | [8] 113% and 106% | [11] 10.7% and 47.9% | [19] 97.9% and 38% | [12] 87.2% and 88.6% | [13] 60% and 92.5% | [14] 103% and 106% | [15] 102% and 107% | [16] 41.8% | [17] 96.8%
-30.3% (active) and 58.3% (inactive): [10]
active: [6] -5.94% and -29% | [7] 4.76% and 6.96% | [9] -17.4% and 3.33% | [18] -42.4% and -54.4%

Cc1ccccc1-n1c(/C=C\c2ccccn2)nc2ccccc2c1=O
active: [11] -5.07%
inactive: [1] 79.4% | [2] 82.8% | [3] 77.7% | [4] 54.7% | [5] 49% | [7] 31.2% | [8] 62.1% | [9] 19.9% | [18] 29.9% | [10] 32.7% | [12] 71% | [20] 106% | [13] 67.6% | [14] 86.6% | [15] 67.1% | [16] 50.3% | [17] 44.2%

O=C(O)C(F)F
inactive: [1] 120% | [2] 101% | [3] 104% | [4] 94.9% | [5] 97.7% | [7] 102% | [8] 84.4% | [9] 96% | [10] 102% | [11] 109% | [12] 105% | [13] 112% | [14] 98.5% | [15] 114% | [16] 115% | [17] 96.2%

CCCC(C)SP(=S)(SC(C)CCC)SC(C)CCC (stereo not drawn)
inactive: [1] 107% | [2] 96.7% | [3] 108% | [4] 93% | [5] 104% | [7] 104% | [8] 113% | [9] 106% | [18] 103% | [10] 110% | [11] 110% | [19] 105% | [12] 107% | [20] 112% | [13] 110% | [14] 108% | [16] 98.5% | [17] 108%

NC1CN2CCC1CC2 (stereo not drawn)
inactive: [1] 100% | [2] 96.5% | [3] 108% | [4] 80.3% | [5] 98.2% | [7] 86.7% | [8] 97.8% | [9] 84.9% | [18] 93% | [10] 97.8% | [12] 97.8% | [20] 95.5% | [13] 106% | [15] 102% | [16] 105% | [17] 101%

COC[C@H]1OC(=O)c2coc3c2[C@@]1(C)C1=C(C3=O)[C@@H]2CCC(=O)[C@@]2(C)C[C@H]1OC(C)=O
inactive: [1] 17.3% | [2] 42.1% | [3] 43.3% | [4] 31.4% | [5] 38.8% | [7] 32.2% | [9] 25.8% | [18] 46.6% | [10] 42.2% | [11] 12.1% | [19] 58.8% | [13] 53.2% | [14] 39.9% | [16] 41.7%
active: [15] -28%

COc1ccc2c(c1)c(-c1nc(-c3cn(C)c4ncccc34)cs1)cn2CCCCN1CCOCC1
inactive: [1] 64.4% | [2] 60.2% | [3] 68% | [4] 34% | [5] 69.9% | [7] 41.4% | [8] 58.1% | [9] 24.7% | [12] 48.5% | [20] 56.9% | [13] 60.2% | [14] 79.7% | [15] 67.8% | [16] 50.8% | [17] 18.8%
active: [10] -15.6% | [11] -5.63% | [19] -18.1%

Clc1ccc(COC(Cn2ccnc2)c2ccc(Cl)cc2Cl)c(Cl)c1 (stereo not drawn)
inactive: [1] 69.7% and 87% | [2] 48.6% and 59.2% | [3] 53.6% and 73.9% | [4] 25.8% and 35.5% | [6] 53.8% and 72.4% | [7] 29.6% and 53.7% | [8] 46.1% | [18] 51% and 53.5% | [10] 41.5% and 45.3% | [11] 65% | [19] 41.2% and 54.6% | [12] 38.4% | [13] 49% and 63.2% | [14] 79.7% and 91% | [15] 38.3% and 22.3% | [16] 48.9% and 64.2% | [17] 74.3%
-0.421% (active) and 18.6% (inactive): [9]
64.5% (inactive) and -11.4% (active): [20]

CC1(C)C=Cc2c(ccc3c2[N+]([O-])=C2C3=C[C@@]34NC(=O)[C@]5(CCCN5C3=O)C[C@@H]4C2(C)C)O1
inactive: [1] 69.8% | [2] 34.3% | [3] 30.7% | [4] 73.5% | [5] 83.1% | [7] 27% | [8] 69% | [9] 33.6% | [18] 14.2% | [10] 28.7% | [11] 15.4% | [19] 24.6% | [13] 43.5% | [14] 85.5% | [15] 55.6% | [16] 25% | [17] 90.8%

C/C(=C(\c1ccc(OCCN2CCOCC2)cc1)c1ccc(OC(=O)Cc2ccccc2)cc1)c1ccc(Cl)cc1
inactive: [1] 81.5% | [2] 95.4% | [3] 91.2% | [4] 85.5% | [5] 90.8% | [7] 78.7% | [8] 96.8% | [9] 82.9% | [18] 84.9% | [10] 56.3% | [11] 114% | [19] 57.6% | [12] 97.7% | [13] 98.5% | [14] 110% | [16] 95.8% | [17] 104%

NC(N)=NC(N)=Nc1ccc(Cl)cc1
inactive: [1] 111% | [2] 93% | [3] 103% | [4] 95.2% | [5] 115% | [6] 93.9% | [9] 48.4% | [10] 93.3% | [11] 94.9% | [19] 94.2% | [12] 121% | [13] 96.3% | [14] 110% | [15] 116% | [16] 105%

CO/N=C1\CC[C@]2(C)[C@H]3CC[C@]4(C)C(=O)CC[C@H]4[C@@H]3C[C@@H]3SC(N)=N[C@@]32C1
inactive: [1] 96.5% | [2] 91.8% | [3] 107% | [4] 77.9% | [5] 116% | [7] 74.3% | [8] 98.9% | [9] 91.9% | [18] 98.7% | [10] 86.1% | [11] 71.8% | [12] 105% | [20] 105% | [13] 90.9% | [14] 122% | [15] 101% | [16] 85.5% | [17] 102%

— PubChem BioAssay (NCI)
